# Data taken from PubChem BioAssay AID1508649 (National Center for Advancing Translational Sciences (NCATS), 2021).
# The whole screen tested about 43,000 compounds, of which about 830 (1.9%) were called active. Roughly 30% stayed inconclusive and do not appear here. The full list was thinned out, with actives kept by preference. A number with no mark means an inactive call. Rule for the calls: active = clear falling dose curves in both reporters; inconclusive = both reporters move, but less clearly or upward; inactive = either reporter flat; the % is the NLuc reporter signal.
# Assay: Cell-based coincidence reporter assay to measure PMP22 gene transcription in S16 Pmp22-F2sN cells - Primary screen
# Details: S16 Pmp22-F2sN Schwann cells (luciferase reporters placed in the Pmp22 gene), FLuc/NLuc coincidence luminescence, 24 h; series mostly up to 57.5 µM; activity change, negative = inhibition: at the top concentration
# Description: Assay Provider: Jim Inglese Ph.D. National Center for Advancing Translational Science, National Institutes of Health, Rockville, MD CMT is a heterogeneous group of neurological disorders that affect approximately 1 in 2,500 people. In particular, the most common form of CMT, CMT1A is genetically linked to the duplication of the PMP22 gene which leads to Schwann cell overexpression, thus manifesting itself as a typical case of dose-sensitive diseases. To identify small molecule compounds that can mediate the expression of PMP22 we developed a phenotypic assay screening strategy by utilizing genome editing techniques to construct Schwann cell lines containing novel reporter technology to monitor the transcriptional or translational regulation of PMP22. For high sensitivity we use a bioluminescent reporter system embedded in the 3' UTR of the PMP22 gene (S16(c9) Pmp22-F2sN) to identify compounds that inhibit gene expression. […] We can further discriminate the effect of all transcriptionally active molecules on PMP22 translation or stability with an assay that incorporates a short NLuc peptide (HiBiT) at the C-terminus of expressed PMP22 (S16(f8) PMP22-HiBiT) allowing alpha complementation and luminescence detection of membrane-associated PMP22 protein. These assays were screened against the NCATS Sytravon Library Collection. Miniaturization of these assays to 1536-well plate format for quantitative high throughput screening (qHTS) yielded rich data sets immediately from the qHTS assay (S16(c9) Pmp22-F2sN), when compared with data from a cell viability assay (Cell TiterGlo) to identify compounds that decreased the output signals through cellular toxicity to streamline the selection process of actives for subsequent characterization using the HiBiT assay (S16(f8) PMP22-HiBiT).
# Cell-based coincidence reporter assay to measure PMP22 gene transcription in S16 Pmp22-F2sN cells PROTOCOL TABLE (format as described by Inglese J, Shamu CE and Guy RK. 2007) SEQUENCE No. (e.g., 1, 2, 3, etc.); […] (e.g., Cells, Incubation, Reagent, etc.); VALUE and DESCRIPTION. 1. Cells. Add 500-1,000 cells in 4 uL in growth media (DMEM High Glucose, No Phenol Red media + 10% heat-inactivated FBS + 1% Pen/Strep supplemented media) per well into Greiner 1536-well white/solid bottom high base, TC-treated plates. 2. Compounds. Library compounds and controls added at 23nL per well, transferred by Pin Tool. 3. Incubation. Incubate plates at 37C, 5% CO2, 95% RH for 24 h. 4. Reagent. Add 3.5uL Nano-Glo Dual-Luciferase Reporter Assay System reagent 1: Lysis and FLuc reagent per well of Greiner 1536-well plates. 5. Incubation. Incubate plates at room temperature for 10 min., protect from light. 6. Detector. FLuc luminescence measured using CCD-based camera (Viewlux). 7. Reagent. Add 3.5uL Nano-Glo Dual-Luciferase Reporter Assay System reagent 2: Stop&Glo reagent per well of Greiner 1536-well plates. 8. Incubation. Incubate plates at room temperature for 10 min., protect from light. 9. Detector. NLuc luminescence measured using CCD-based camera (Viewlux). NOTES (numbers refer to Sequence numbers above; values are from representative experiments) 6. Luminescence Read #1 (FLuc): Clear filter; Exposure = 10 sec, Gain = High, Speed = Slow, Binning = 2X 9. Luminescence Read #2 (NLuc): Clear filter; Exposure = 1 sec, Gain = High, Speed = Slow, Binning = 2X REFERENCES: 1. Inglese J, Shamu CE and Guy RK, Reporting data from high throughput screening of small molecule libraries, Nature Chemical Biology, 2007, 3(8): 438-441. doi.org/10.1038/nchembio0807-438 2. Yasgar A, Shinn P, Jadhav A, Auld DS, Michael S, Zheng W, Austin CP, Inglese J and Simeonov A, Compound Management for Quantitative High-Throughput Screening. J. Assoc. Lab. Auto., 2008, 13: 79-89. doi: 10.1016/j.jala.2007.12.004
# % is set by controls: 0 for no effect and ±100 for the full control effect; potency is the fitted concentration of half-maximal effect.
SMILES,"activity change, negative = inhibition",Potency
O=c1cc(COc2cccc(C(F)(F)F)c2)nc2sc3c(n12)CCCC3,-19.3%,
O=C(CSc1oc(-c2ccc(F)cc2)nc1S(=O)(=O)c1ccc(Br)cc1)NC1CCCCC1,0.395%,
COc1ccc(-c2onc(C)c2C)cc1S(=O)(=O)NCC1CCN(Cc2cccc(F)c2)CC1,,14.1 µM (active)
COc1ccc(OC)c(NC(=O)C2CCN(S(=O)(=O)c3ccc(C)cc3)CC2)c1,2.94%,
COc1cc(NC(=O)c2nc3ccccc3nc2C)cc(OC)c1OC,-18.9%,
O=S(=O)(Nc1ccc2nc(-c3cccc(Cl)c3)oc2c1)c1ccccc1,-19.7%,
Cc1nnc(N2CCCC(C(=O)NCCN(C)C)C2)c2nn(-c3ccccc3)c(C)c12 (stereo unspecified),-57.6%,
Cc1ccc(-n2nc(C)c(C(=O)O)c2-n2cccc2)cc1,-0.533%,
COc1ccccc1-c1cc2nc(C)c(CCC(=O)NC3CCCCC3)c(C)n2n1,-2.27%,
CC(=O)c1ccc(N2CCN(C3C(=O)c4ccccc4N3C(C)=O)CC2)cc1 (stereo unspecified),6.64%,
CCc1ccccc1NC(=O)N1CCN(C(=O)c2nsc3ccccc23)CC1,2.47%,
COc1ccc(-n2nc(C(=O)NCCc3ccc(Cl)cc3)c3c4ccccc4n(C)c3c2=O)cc1Cl,-8.53%,
CCC(=O)Nc1ccc(C)cc1-c1nc2ccccc2n(Cc2ccccc2)c1=O,1.15%,
O=C(C1COc2ccccc2O1)N(Cc1cccnc1)c1nc2c(F)cc(F)cc2s1 (stereo unspecified),-8.93%,
Cc1ccc2nc(COc3cccc(NC(=O)Nc4ccc(C)c(Cl)c4)c3)cc(=O)n2c1,-3.59%,
CCOC(=O)C1CCN(C(=O)CSc2c3c(nc4ccc(Cl)cc24)CCCC3)CC1,,18.9 µM (active)
COc1ccc(Cn2ccnc2SCC(=O)Nc2ccc3c(c2)OCO3)cc1,-13%,
O=C(Cc1ccccc1)Nc1sc2c(c1C(=O)Nc1ccc(Br)cc1)CCC2,-32.6%,
Cc1ccc(CCNC(=O)C2CCN(c3nnc(-n4cccc4CNc4ccc(C)cc4)s3)CC2)cc1,,20 µM (active)
CC(C)S(=O)(=O)c1oc(-c2ccc(F)cc2)nc1S(=O)(=O)c1ccc(F)cc1,,2.05 µM (active)
Cc1ccc(NC(=O)C2CCCN2S(=O)(=O)c2cccc3cccnc23)c(C)c1 (stereo unspecified),-8.58%,
Cc1cc(F)ccc1NS(=O)(=O)c1ccc(-n2cccn2)cc1,,15 µM (active)
CCn1c(=O)c2cc(C(=O)NCCc3ccc(Cl)cc3)sc2c2ccccc21,-26.8%,

SMILES,"activity change, negative = inhibition",Potency
Cc1ccc2sc(N(Cc3cccnc3)C(=O)C3COc4ccccc4O3)nc2c1C (stereo unspecified),-67.6%,
COc1cccc(N2CCN(S(=O)(=O)c3ccc4c(c3)CCCN4C(C)=O)CC2)c1,-20.8%,
Cc1ccc(Nc2c(-c3ccc(C)s3)nc3ccccn23)cc1,-18.5%,
COc1ccccc1-c1noc(-c2ccc(NCc3ccccc3)c([N+](=O)[O-])c2)n1,-5.34%,
CCOC(=O)c1ccc(NC(=O)CSc2nc3c([nH]c4ccccc43)c(=O)n2C)cc1,,14.1 µM (active)
O=C(Cn1ncc2c3ccccc3n(Cc3ccccc3)c2c1=O)NCc1ccccn1,-17.6%,
Cc1nnc(SCC(=O)NCc2ccccc2Cl)c2nn(-c3ccccc3)c(C)c12,,14.1 µM (active)
O=C(CN1C(=O)CCn2nc(-c3ccccc3)cc21)NCc1ccccc1,-8.68%,
Cc1noc(/C=C/N(C)C)c1S(=O)(=O)N1CCCC(C(=O)Nc2cccc(F)c2)C1 (stereo unspecified),-12.4%,
O=C(CC1Oc2ccccc2NC1=O)NCc1ccc(F)cc1 (stereo unspecified),-7.34%,
Cc1cc(C)c(NC(=O)CSc2nc3ccncc3[nH]2)c(C)c1,-45.4%,
COc1ccc(-c2nn3c(-c4ccc(OC)cc4)nnc3c3ccccc23)cc1,2.98%,
Cn1nnnc1SCCCNCc1ccc(Cl)cc1,0.621%,
Cc1ccc(CSc2oc(-c3cccs3)nc2S(=O)(=O)c2ccc(C)cc2)cc1,8.14%,
CCOC(=O)c1cccc(NC(=O)c2cc(CN3CCCC3)on2)c1,4.87%,
Cc1ccc(C)c(N2CCN(C(=O)Cn3nc(C)c4sc5ccccc5c4c3=O)CC2)c1,11.4%,
O=C(c1ccc2c(c1)N(Cc1ccc(F)cc1)C(=O)c1ccccc1S2(=O)=O)N1CCN(c2ccccn2)CC1,,15.6 µM (active)
Cc1ccc(C(=O)N2c3ncnn3C3(CCCCC3)[C@@H]3CCCC[C@@H]32)cc1,-3.73%,
CCOc1ccc(NC(=O)C2CCN(S(=O)(=O)c3cc(-c4noc(C)n4)ccc3C)CC2)cc1,-42.5%,
CCCCn1c(=N)c(S(=O)(=O)c2ccccc2)cc2c(=O)n3cccc(C)c3nc21,-13.2%,
CCCn1c(=N)c(C(=O)NCc2ccccc2)cc2c(=O)n3cccc(C)c3nc21,,2.24 µM (active)
O=C(Nc1ccc2nc(SCCOc3ccccc3)sc2c1)c1ccco1,-21.5%,
Cc1ccc(F)cc1NC(=O)CCSc1nc(-c2ccco2)cc(C(F)(F)F)n1,9.36%,
